# Hits are enriched below; roughly 6.1% of the tested compounds scored in any of these assays.
# ATXN2 expr inh: reduces ATXN2 reporter expression in HEK-293 cells; HEK-293 ATXN2-luciferase reporter, luminescence, 24 h; Potency, µM (highest dose often 57 µM), without a hit: at the top dose activity change, negative = inhibition, actives largely listed as inhibitors; hit rate 0.72% among 360,000; also: % is scaled to controls: 0 for no effect and ±100 for the full control effect; nearly all actives have a fitted effect of over 55% in size
#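 ATXN2-luciferase reporter cells (luciferase flanked by upstream and downstream ATXN2 gene portions) were treated 24 h at 37 °C with compounds at up to 57 uM. SteadyGlo luminescence gave expression; GF-AFC fluorescence gave viability.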
# S2 tox: reduces viability in counter-screen for ATXN expression inhibitors | S2 cells (HEK-293 line with an ATXN2-luciferase reporter) viability, CellTiter-Fluor protease fluorescence, 24 h | Potency, µM (titrated, usually from 56.7 µM), most hits filed as cytotoxic | hit rate 0.49% among 400,000; also: nearly all actives have a fitted effect of over 40% in size
# RORg inh: inhibitors of mouse ROR gamma transcriptional activity; Drosophila S2 Gal4-RORgamma UAS-luciferase reporter, 20 h; P51450; Potency, µM (top dose mostly 53.6 µM), for the others: at the highest dose activity change, negative = inhibition, most hits filed as inhibitors; hit rate 5.4% among 310,000; also: % is scaled to controls: 0 for no effect and ±100 for the full control effect; nearly all actives have a fitted effect of over 60% in size
# Target sequence (P51450 whole entry, looked up, the tested form may be a part): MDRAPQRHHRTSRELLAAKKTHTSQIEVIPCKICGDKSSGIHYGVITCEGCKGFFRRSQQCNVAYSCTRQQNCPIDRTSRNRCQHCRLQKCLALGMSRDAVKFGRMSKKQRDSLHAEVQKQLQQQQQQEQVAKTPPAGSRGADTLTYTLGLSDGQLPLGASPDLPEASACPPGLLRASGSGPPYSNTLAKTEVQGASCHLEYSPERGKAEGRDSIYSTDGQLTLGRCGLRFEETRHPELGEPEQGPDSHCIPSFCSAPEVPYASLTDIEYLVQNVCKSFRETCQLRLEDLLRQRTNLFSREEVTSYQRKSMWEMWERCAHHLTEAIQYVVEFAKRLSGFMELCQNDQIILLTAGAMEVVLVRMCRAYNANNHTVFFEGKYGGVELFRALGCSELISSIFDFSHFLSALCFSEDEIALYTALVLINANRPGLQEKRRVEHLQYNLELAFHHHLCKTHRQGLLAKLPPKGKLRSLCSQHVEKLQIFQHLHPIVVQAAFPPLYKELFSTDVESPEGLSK
#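 Schneider cells (Drosophila), stable Gal4 DBD–ROR gamma + UAS-luc; 1 hr cmpd preincubation; Cu2+ induction 700 uM final; 20 hr ambient; luminescence.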
# VP16 counter: counter-screen for ROR gamma inhibitors: Gal4-VP16 reporter | Drosophila S2 Gal4-VP16 UAS-luciferase, luminescence, 20 h | Potency, µM (doses to about 53.6 µM), for inactives: at the highest dose activity, negative = inhibition, actives largely listed as inhibitors | hit rate 3.5% among 310,000;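 also: Gal4-VP16 expression switched on by copper sulfate through the metallothionein promoter; % is scaled to controls: 0 for no effect and ±100 for the full control effect; nearly all actives have a fitted effect of over 50% in size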
# TGFb SMAD3 inh: TGF-b pathway inhibition; hit rate 1.2% among 410,000; HepG2 CAGA-GFP TGF-b/SMAD3 reporter, GFP fluorescence, 18 h; TGF-beta stimulated, 500 pg/mL final; Potency, µM (highest dose often 46.1 µM), inactives show at the top dose activity, negative = inhibition, actives largely listed as inhibitors; also: % is scaled to controls: 0 for no effect and ±100 for the full control effect; nearly all actives have a fitted effect of over 65% in size
#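 Smad-responsive CAGA-GFP expression was quantified in HEPG2 cells exposed to compounds and 500 pg/mL final TGF-beta for 18 h at 37 degrees C; unstimulated wells defined full inhibition.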
# HepG2 viability: kills HepG2 cells in TGF-b inhibitor counter-screen | HepG2 CAGA-GFP viability, ATP luminescence, 18 h | Potency, µM (doses to about 46.1 µM), without a hit: top-dose activity change, negative = cytotoxicity, usual class: cytotoxic | hit rate 0.76% among 410,000 | AID 588856
#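 HepG2 CAGA-GFP cells (1000/well, DMEM with 1% FBS) received compound, then TGF-beta at 500 pg/mL final, and were incubated 18 hours at 37 degrees C. Viability was read by CellTiter-Glo luminescence. Media-only wells were set as complete cell-killing and DMSO as no toxicity.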
# * hit, by the source's call; i = inactive; ? = inconclusive; . = not tested or not shown; [ ] = dose if it differs, or a comment. Calls follow the shape of the dose curve; as a rule, active = well fitted curve in the direction sought with a large enough effect; inconclusive = small, poorly fitted or top-dose-only effect, or another doubt; inactive = no such curve, though single readings can be large; an effect the other way counts as inactive or inconclusive. Potency is read from the fitted curve at half-maximal effect.
SMILES,ATXN2 expr inh,S2 tox,RORg inh,VP16 counter,TGFb SMAD3 inh,HepG2 viability
COc1ccc2c(CNCCc3cccs3)c(C(=O)O)n(Cc3ccccc3C)c2c1,.,.,.,.,?,-76.4%
Cc1cccc(CN2CCc3nnc(C(C)NC(=O)C4CCOCC4)n3CC2)c1 (stereo not given),.,i,.,.,.,.
C/C(CC(=O)NCc1ccccc1)=N\NC(N)=S,-1.9%,i,10µM*,-2.2%[10 µM],-1.2%,-11.9%
CC(Oc1ccccc1)C(=O)N[C@@H]1C(=O)N2C(C(=O)O)C(C)(C)S[C@H]12 (stereo not given in full),.,.,.,.,10.0%,16.2%
COc1cccc(/C=N/NC(=O)C(=O)NCc2ccco2)c1OC,2.9%,i,14.0%,2.9%,-12.8%,-10.1%
COc1ccc2nc(N3C(=O)CNC3=S)sc2c1,?,?,0.501µM*,5.62µM*,?,-61.4%
COc1cc2c(cc1OC)n(CC(=O)c1ccc(C)cc1C)c(=O)n1nc(CCn3nc(C)cc3C)nc21,.,.,.,.,-5.0%,-12.5%
CCc1ccc2oc(C(=O)Nc3nc(-c4ccccc4)ns3)c(C)c2c1,.,.,.,.,-18.8%,-13.9%
COc1ccc(Cc2nnc(N/N=C/c3ccc(C)o3)[nH]c2=O)cc1,-15.3%,i,11.2µM*,-25.6%,0.0%,-3.9%
COCCCNC(=O)C[C@H]1C[C@H](C(=O)N(C(C)C)C(C)C)[C@@]2(C)c3[nH]c4cc(-c5ccco5)ccc4c3CCN2C1=O,-17.9%,i,.,.,11.2µM*,-22.1%
COc1ccc(NC(=O)C(=O)NCCc2sc(-c3ccc(Cl)cc3)nc2C)cc1,19.9%,i,.,.,0.0%,1.8%
CCN(CC(=O)Nc1cccc(S(=O)(=O)N2CCCC2)c1)CC(=O)Nc1ccccc1OC,-23.1%,i,11.2µM*,-3.4%,-12.1%,7.1%
O=C(O)c1ccc(CNC(=S)Nc2ccccc2)cc1,3.4%,i,-5.7%,-3.9%,8.8%,-10.8%
Cc1sc2ncnc(NCc3ccccc3)c2c1C,?,i,-26.1%,17.8µM*,10.7%,-44.8%
COc1ccc(S(=O)(=O)Nc2cccc(-c3ccc(N4CCCCCC4)nn3)c2)cc1F,12.4%,?,.,.,-25.5%,-21.6%
COc1ccccc1C1C2=C(N=C3SCC(=O)N31)c1ccccc1CC2 (stereo not given),-22.5%,?,11.2µM*,-8.9%,-14.9%,-1.0%
S=c1[nH]nc(COc2ccccc2)n1/N=C/c1ccncc1,.,i,10µM*,3.4%,2.2%,-5.7%
O=C(Nc1nc(-c2cccc3ccccc23)cs1)c1cnccn1,-12.1%,i,14.1µM*,?,-23.4%,-28.3%
Cc1cnc(-n2ncc(C(=O)N[C@H]3CCCCNC3=O)c2C2CC2)nc1-c1cccs1,.,i,.,.,.,.
O=C1c2ccccc2C(=O)C12OC2c1ccc(Cl)cc1Cl (stereo not given),?,?,10µM*,?,?,20µM*
Cc1cc(=O)n(CC(=O)Nc2ccc(Cl)c(Cl)c2)c(-n2nc(C)cc2C)n1,.,.,.,.,0.0%,-31.2%
COc1ccc(O)c(C(=O)CC(=O)c2ccccc2C)c1,-7.3%,i,20.4%,0.708µM*,?,-17.1%
Cc1cc2c(cc1S(=O)(=O)N(CCN(C)C)Cc1ccco1)OCC(=O)N2,.,.,.,.,-23.8%,-18.2%
Cc1cc(Cl)ccc1OCc1nc(-c2ccc(O)cc2)n[nH]1,17.4%,i,?,4.47µM*,20.2%,-31.1%
CC(=O)Nc1cc2cc(NS(=O)(=O)c3ccc(Cl)cc3)ccc2oc1=O,0.5%,i,0.4%,-2.8%,3.9%,0.199µM*
SMILES,ATXN2 expr inh,S2 tox,RORg inh,VP16 counter,TGFb SMAD3 inh,HepG2 viability
CCC(C)c1ccc(O)c(NC(=S)NC(=O)c2cccnc2)c1 (stereo not given),-5.5%,i,0.562µM*,1.26µM*,?,-31.5%
Cc1cccc(OCC(=O)NNC(=O)c2cc3ccccc3oc2=O)c1,9.3%,i,3.0%,-6.2%,?,3.16µM*
CCOc1ccc(CNC(=O)c2ccc3nc(C(C)C)oc3c2)cc1,.,.,.,.,4.2%,0.1%
CCOC(=O)Cc1ccc(NC(=O)NCc2ccc3c(c2)CCN3C(=O)CC)cc1,-7.4%,i,.,.,2.1%,-5.3%
COc1ccccc1-c1cn[nH]c1-c1ccc(O)cc1O,-2.2%,i,?,?,-0.6%,-16.3%
COc1ccc(OCC(=O)Nc2c(C(=O)N(CCN(C)C)Cc3ccco3)oc3ccccc23)cc1,-37.3%,i,-20.5%,-4.0%,22.4µM*,-51.0%
Fc1ccccc1NC(=S)NCc1ccc(Cl)cc1,-5.1%,i,11.2µM*,?,3.3%,-10.1%
COc1ccc(C(=O)N2CCN(Cc3ccccc3)CC2)cc1[N+](=O)[O-],.,i,33.0%,-1.3%,-13.9%,-17.8%
CC(/C=N/n1c(-c2ccc(C)cc2)n[nH]c1=S)=C\c1ccco1,-0.1%,i,2.82µM*,2.82µM*,-7.4%,-7.6%
CC1CCN(C2=NC(=O)/C(=C/c3ccccc3F)S2)CC1,26.7%,i,-18.4%,1.0%,-14.3%,-28.8%
Cc1ccc(OCC(=O)N(Cc2ccco2)Cc2ccco2)cc1C,.,.,.,.,-8.2%,-30.2%
CC(C)CO/N=C1/C[C@@H](O)[C@@H](O)[C@@H]2[C@@H]3C(=O)N(C4CCCCC4)C(=O)[C@H]3CC[C@H]12,.,.,12.5%[10 µM],6.5%[10 µM],.,.
CC(C)(C)n1ncc2c(=O)n(Cc3cc(C(F)(F)F)ccc3Cl)cnc21,.,.,.,.,5.7%,-17.4%
Oc1ccc(Cl)cc1-c1cc(-c2ccco2)[nH]n1,14.6%,i,3.55µM*,12.6µM*,?,-43.8%
COC(=O)c1cccc(NC(=S)N2CCN(c3ccccc3F)CC2)c1,-22.2%[11.3 µM],i,14.1µM*,1.7%,?,6.0%
COCc1cc(CN2CCCC2)c(O)c2ncccc12,?,?,10µM*,8.91µM*,?,-25.9%
CC(=O)Oc1ccc2c(c1)CC[C@@H]1[C@@H]2CC[C@]2(C)[C@@H](O)CC[C@@H]12,-8.5%,?,.,.,.,.
CCS(=O)(=O)NCCc1csc2nc(-c3ccc(OC)cc3)nn12,.,.,.,.,1.1%,-2.9%
CCc1ccc(Nc2nc3ccccc3c(=O)s2)cc1,6.0%,?,0.891µM*,1.41µM*,0.0%,-14.6%
